# Laboratory results from PubChem BioAssay (EPA / NIEHS).
# Values joined by “and” are separate entries in the source; they are usually repeats but may differ in a detail not shown here. Equal entries are not always repeated. Active and inactive are the calls of the source. Rule for the calls: active = hit-call score of the fitted dose curve at least 0.9, where 1 is the maximum; inactive = score below 0.9.
# Assay: BSK_SAg_PBMCCytotoxicity: PBMC Cytotoxicity Assessment in the BioMAP Diversity Plus: SAg Assay (AID 2283093);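 note: fitted both ways against DMSO so a hit may be loss or gain of signal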
# Settings: primary human HUVEC with PBMC
# Description: BSK_SAg is a cell-based, multiplexed-readout assay that uses umbilical vein endothelium and peripheral blood mononuclear cells, a human vascular primary cell co-culture, with measurements taken at 24 hours after chemical dosing in a 96-well plate.BSK_SAg_PBMCCytotoxicity is an assay component measured in the BSK_SAg assay. It measures Alamar blue related to cell death using Alamar Blue Reduction technology.Data from the assay component BSK_SAg_PBMCCytotoxicity was analyzed into 1 assay endpoint. This assay endpoint, BSK_SAg_PBMCCytotoxicity, was analyzed with bidirectional fitting relative to DMSO as the negative control and baseline of activity. Using a type of viability reporter, gain or loss-of-signal activity can be used to understand changes in the viability. Furthermore, this assay endpoint can be referred to as a secondary readout, because this assay has produced multiple assay endpoints where this one serves a viability function. To generalize the intended target to other relatable targets, this assay endpoint is annotated to the cell cycle intended target family, where the subfamily is cytotoxicity.
# The levels of cell surface (or secreted, indicated by the prefix "s") biomarker endpoints were measured by ELISA. Overt cytotoxicity to cells in confluent adherent cultures (all systems other than the BT system) was assessed by measuring total protein levels using sulforhodamine B (SRB) staining in parallel cultures at the time of biomarker measurements, indicated as SRB endpoints. For proliferation assays for adherent cell types, individual cell types are cultured at sub-confluence and relative cell numbers quantified by SRB staining at time points optimized for each system (48 h: 3C and CASM3C systems; 72 h: BT and HDF3CGF systems; 96 h: SAg system). SRB was performed by staining cells with 0.1% SRB after fixation with 10% TCA and reading wells at 560 nm.Viability and proliferation of PBMC (T cells) was quantified by Alamar Blue reduction for the SAg and BT systems. For PBMC viability (referred to as PBMC Cytotoxicity within the assay endpoint names), cells were plated (75,000/well in a 96-well plate) and then chemical samples added for 1 h before addition of activators, SEB and TSST-1 (20 ng/mL final concentration each). Cells were incubated for 90 h. Then, Alamar Blue (20 uL/well) (Invitrogen, Cat DAL1100) was added for 6 h, and the plates were read with a fluorescence microplate reader at 546/580 nm (excitation/emission). For PBMC proliferation, cells were plated and activated as above but incubated for only 16 h prior to addition of Alamar Blue. Plates were read after 6 h.
SMILES,AC50,outcome
N#Cc1c(-c2ccc(Cl)cc2)[nH]c(C(F)(F)F)c1Br,5.4 µM (active),
Nc1ccc([N+](=O)[O-])cc1Cl,,inactive
CCOP(=S)(Oc1ccc([N+](=O)[O-])cc1)c1ccccc1 (stereo not given),,inactive
CCCCC(CC)COC(=O)c1c(Br)c(Br)c(Br)c(Br)c1C(=O)OCC(CC)CCCC (stereo not given),,inactive
COC(=O)C(F)(F)C(F)(F)OC(F)(C(F)(F)F)C(F)(F)OC(F)=C(F)F (stereo not given),,inactive
O=C(O)C(F)(F)OC(F)(F)C(F)(F)OC(F)(F)F,,inactive
CCCCN(CCCC)N=O,,inactive
CCC1(c2ccccc2)C(=O)N=C(O)NC1=O (stereo not given),,inactive
Cc1ccc(N)cc1N,,inactive
c1nc[nH]n1,,inactive
CCCCCCCc1ccc(O)cc1,27.5 µM (active),
O=S(=O)(F)C(F)(F)C(F)(F)C(F)(F)C(F)(F)C(F)(F)C(F)(F)C(F)(F)C(F)(F)F,,inactive
[N-]=[N+]=[N-],,inactive
C=CC(=O)OCC(CC)(COC(=O)C=C)COC(=O)C=C,2.93 µM (active),
COCCOCCO,,inactive
Nc1ccc(Cl)cc1,,inactive
O=C(O)C(Cl)Cl,,inactive
COP(=O)(CCC(=O)NCO)OC,,inactive
Cc1cccc(N)c1,,inactive
ClC(Cl)=C(c1ccc(Cl)cc1)c1ccccc1Cl,10.9 µM (active),

SMILES,AC50,outcome
OCC(F)(F)OC(F)(F)C(F)(F)OC(F)(F)CO,,inactive
CCN(CC)c1ccccc1,,inactive
CCCCc1ccccc1,,inactive
OCC(F)(F)OC(F)(F)C(F)(F)OC(F)(F)C(F)(F)OC(F)(F)F,15.3 µM (active) and 21.2 µM (active),
c1ccc2c(c1)Nc1ccccc1S2,2.19 µM (active),
O=C(O)C(F)(OC(F)(F)C(F)(F)C(F)(F)F)C(F)(F)F (stereo not given),,inactive
CC(O)C(F)(F)C(F)(F)F (stereo not given),,inactive
CCNc1nc(Cl)nc(NC(C)(C)C)n1,,inactive
CC(C)(C)c1ccccc1OP(=O)(Oc1ccccc1)Oc1ccccc1,33.2 µM (active),
CC(Cl)(Cl)C(=O)O,,inactive
O=P(Oc1ccccc1)(Oc1ccccc1)Oc1ccccc1,,inactive
ClC1=C(Cl)C2(Cl)C3C(Cl)C(Cl)CC3C1(Cl)C2(Cl)Cl (stereo not given),13.8 µM (active),
CCOP(=S)(NC(C)C)Oc1ccccc1C(=O)OC(C)C (stereo not given),,inactive
ClC(Cl)c1ccccc1,,inactive
Nc1ccc2ccccc2c1,,inactive
Nc1cc2c3c(c1)C(c1ccccc1)=N[C@@H](NC(=O)c1cccnc1)C(=O)N3CC2,,inactive
NC(=O)C(F)(F)C(F)(F)F,,inactive
CCOS(=O)(=O)OCC,,inactive
OCC(F)(F)OC(F)(F)C(F)(F)OC(F)(F)C(F)(F)OC(F)(F)CO,,inactive
CCCCOCCOP(=O)(OCCOCCCC)OCCOCCCC,,inactive
